From PubChem BioAssay (NCI)
This is part of a sample that, as a whole, favours compounds with a hit. Of some 83,000 tested, about 20% had one in any assay.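 Activity criterion: percent growth below 10, measured after cells in 96-well plates were exposed to a single compound concentration for 48 hours.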 A number with no mark means an inactive call. Activity calls are given as the source filed them.

Legend:
Assay in all cases: NCI-60 one-dose screen, 48 h (100 = growth as untreated, 0 = no growth, -100 = all killed)
Details in all cases: 10 µM unless noted
NCI-H23 lung = tested on: NCI-H23 lung
NCI-H322M lung = tested on: NCI-H322M lung
HOP-62 NSCLC = tested on: HOP-62 NSCLC
NCI-H460 lung = tested on: NCI-H460 lung
HOP-92 NSCLC = tested on: HOP-92 NSCLC
NCI-H522 lung = tested on: NCI-H522 lung
A549/ATCC NSCLC = tested on: A549/ATCC NSCLC
786-0 renal = tested on: 786-0 renal
COLO 205 colon = tested on: COLO 205 colon
DU-145 prostate = tested on: DU-145 prostate
K-562 leukemia = tested on: K-562 leukemia
MDA-MB-231 breast = tested on: MDA-MB-231 breast
RXF 393 renal = tested on: RXF 393 renal
SF-268 CNS = tested on: SF-268 CNS
SF-295 CNS = tested on: SF-295 CNS
SF-539 CNS = tested on: SF-539 CNS
M14 melanoma = tested on: M14 melanoma
MALME-3M melanoma = tested on: MALME-3M melanoma
NCI-H226 lung = tested on: NCI-H226 lung
UACC-257 melanoma = tested on: UACC-257 melanoma

Row | SMILES | growth (NCI-H23 lung) | growth (NCI-H322M lung) | growth (HOP-62 NSCLC) | growth (NCI-H460 lung) | growth (HOP-92 NSCLC) | growth (NCI-H522 lung) | growth (A549/ATCC NSCLC) | growth (786-0 renal) | growth (COLO 205 colon) | growth (DU-145 prostate) | growth (K-562 leukemia) | growth (MDA-MB-231 breast) | growth (RXF 393 renal) | growth (SF-268 CNS) | growth (SF-295 CNS) | growth (SF-539 CNS) | growth (M14 melanoma) | growth (MALME-3M melanoma) | growth (NCI-H226 lung) | growth (UACC-257 melanoma)
1 | COc1ccc(-n2c(=O)c3ccccc3n(Cc3ccc(C(=O)NO)cc3)c2=O)cc1 | -50.1% (active) | 38.4% | 25.8% | 36.4% | 48.2% | -41.8% (active) | 38.6% | 56.5% | -50.1% (active) | 20.2% | 1.76% (active) | 47.4% | -41.6% (active) | 32.5% | 4.34% (active) | -10.6% (active) | -7.23% (active) | – | – | –
2 | COc1ccc(-c2cc3c(oc2=O)-c2ccccc2OC3OC(C)=O)cc1 (configuration not stated) | 93.4% | 100% | 98.8% | 104% | 83.5% | 88% | 93.3% | 91.3% | 97.4% | 107% | 62.5% | 85.7% | – | 108% | 97.9% | 101% | 101% | 107% | – | –
3 | O=C1C=CC2(NN=C(c3ccccc3)N2c2ccc(Cl)cc2)c2cccc(O)c21 (configuration not stated) | – | 89.5% | 26.5% | 64.3% | 125% | 51.1% | 22.3% | 93.4% | – | 51.9% | 25.5% | 77.4% | 119% | 57.3% | 27.8% | 26.6% | 28.9% | 38.8% | 60.5% | 5.85% (active)
4 | COCCN1CCN(Cc2ccc(-c3n[nH]c4c3C(=O)c3c(NC(=O)NN5CCOCC5)cccc3-4)cc2)CC1 | – | -13.1% (active) | -30.7% (active) | -68.7% (active) | 39.7% | -34.1% (active) | -42.4% (active) | 5.39% (active) | -64.5% (active) | 4.89% (active) | -0.714% (active) | -18.1% (active) | -87.4% (active) | 6.61% (active) | 2.78% (active) | -86.2% (active) | -52.6% (active) | -63.1% (active) | 6.04% (active) | -19.1% (active)
5 | CCN(CCO)CCCOc1ccc2c(Nc3cc(CC(=O)Nc4cccc(F)c4)[nH]n3)ncnc2c1 | – | 14.4% | 35.7% | 22.6% | 23.2% | 22.9% | 23.9% | 66.1% | -35.6% (active) | 56.6% | 32% | 39.4% | 86.1% | 56.2% | 65.4% | 25.8% | 4.94% (active) | -17.5% (active) | 63.9% | -23.2% (active)
6 | Cc1cc([C@@H](C)Nc2ccccc2C(=O)O)c2nc(N3CCOCC3)cc(=O)n2c1 | – | 39.9% | 37.5% | 22.6% | 13.7% | 42.3% | 32% | 18.6% | -5.47% (active) | 57.2% | 66.9% | 60.3% | -21.1% (active) | 47.6% | 9.97% (active) | 19.7% | 45.9% | 40.7% | – | 32.8%
7 | CCN1CCN(c2nc(C)cc(N(CCCNc3ccnc4cc(Cl)ccc34)Cc3ccc4c(c3)OCO4)n2)CC1 | – | -11.1% (active) | -42.1% (active) | -6.13% (active) | -33.9% (active) | -43.1% (active) | 5.33% (active) | -85.8% (active) | – | 25% | -10.5% (active) | -32.8% (active) | -73.4% (active) | -6.06% (active) | -76.1% (active) | -86.1% (active) | -87.9% (active) | -81.9% (active) | 61% | –
8 | CC1(O)CCC2CC3OC3(C)CCC3OC3(C)C(O)CC1C2(C)C (configuration not stated) | – | 115% | 116% | 120% | -15.9% (active) | 97.6% | 92.8% | 104% | 109% | 105% | 119% | 122% | – | 113% | 52% | 116% | 114% | 113% | 115% | –
9 | O=C(COc1ccc(/C=C2\Cc3ccc(Cl)cc3C2=O)cc1)Nc1nccs1 | – | 118% | 101% | 95.2% | 77.5% | -7.85% (active) | 83.7% | 95.8% | 124% | 118% | 121% | 92.2% | 98.2% | 114% | 113% | 96.8% | 103% | 126% | 98.4% | 98.5%
10 | Cc1cccc(NC(=O)[C@@H]2c3ccccc3C(=O)N(c3ccc(Cl)cc3)[C@H]2c2ccc(Cl)cc2)n1 | – | 80.8% | 53.1% | 52.5% | 42% | 38.7% | 23.6% | 61.2% | – | 79.8% | 47.7% | 32.1% | – | 62.8% | 24.1% | 71% | 45.8% | 61.1% | 55.1% | –
11 | CNC(=O)c1cc(Oc2ccc3nc(NC(=O)Nc4ccc(Cl)c(C(F)(F)F)c4)sc3c2)ccn1 | – | 23.7% | -31.3% (active) | 3.45% (active) | -27.6% (active) | 17.1% | -25.1% (active) | -64.4% (active) | 23.8% | 19.2% | 47.2% | 4.76% (active) | -19.4% (active) | 21.9% | -10.9% (active) | -2.86% (active) | -10.4% (active) | -21.1% (active) | 20.6% | 61.4%
12 | CCCCOc1nc2cc(Cl)ccc2cc1/C=C/c1cc(/C=C/c2cc3ccc(Cl)cc3nc2OCCCC)n(-c2ccccc2)n1 | – | 92.5% | 32.3% | 98.3% | 76.8% | 61% | 75.4% | 64% | 88.3% | 101% | 91.7% | 82.3% | 81.6% | 74.9% | 52.4% | 91.9% | 99.3% | 92.8% | 75.1% | 67%
13 | O=C1CC(c2ccc3c(c2)OCO3)c2ncn(-c3ccc(Cl)cc3)c2N1 (configuration not stated) | – | 51.9% | 60.3% | 14.3% | 69.7% | -19.2% (active) | 48.7% | 38.4% | 99.5% | 18.3% | 14.3% | 44.3% | – | 44.4% | 70.8% | 1.25% (active) | -2.01% (active) | 62.6% | 69.8% | –
14 | CN1CCC(COc2cnc(-c3cccc(Cn4nc(-c5cccc(C#N)c5)ccc4=O)c3)nc2)CC1 | – | 88.7% | – | 52.4% | 72.2% | 25.5% | 48.1% | 61.9% | -60.3% (active) | 77.8% | 3.04% (active) | 57.3% | 87.7% | 67.2% | 54.5% | 33.5% | 39% | 48.4% | 92.2% | -27.5% (active)
15 | C=CC[n+]1c(/C=C/C=C2\N(C)c3ccccc3C2(C)C)sc2ccc(OC)cc21 | – | 26.2% | 14.4% | 7.84% (active) | -4.42% (active) | 3.52% (active) | 16.6% | 26.8% | -37.4% (active) | 25.6% | 10.3% | 26.1% | – | 32.7% | -17.7% (active) | 25.7% | 23% | 5.31% (active) | 10.8% | –
16 | CN1CCN(CC(=O)Nc2ccc(-c3nc4ccccc4s3)cc2)CC1 | – | 77.9% | – | 84.7% | 35.7% | 58.9% | 88.6% | 78.7% | 39.7% | 85.2% | 41.8% | 59.8% | 54.3% | 83% | 91.1% | -31.9% (active) | 67.6% | 98.3% | 96.2% | 105%
17 | COc1ccc(-c2nc(N)ncc2Oc2ccccc2OC)c(O)c1 | – | 50.5% | – | 16.4% | 49.2% | 28.7% | 35.7% | 37% | 2.73% (active) | 34.9% | 12.2% | 51.9% | – | 46.3% | -0.599% (active) | 8.99% (active) | 12.5% | 48% | 73.5% | –
18 | O=C1NC(=O)/C(=C/c2ccc3nccc(-c4ccncc4)c3c2)S1 | – | -50.8% (active) | -36.1% (active) | -2.65% (active) | -41.1% (active) | -95.6% (active) | -51.8% (active) | -41.6% (active) | -56.6% (active) | 2.86% (active) | 5.97% (active) | -13.3% (active) | -74.2% (active) | -11.5% (active) | -48.2% (active) | -61.5% (active) | -45.5% (active) | -42.7% (active) | – | -33.5% (active)
19 | O=C(c1c(F)ccc(NS(=O)(=O)N2CC[C@@H](F)C2)c1F)c1c[nH]c2ncc(-c3cnc(C4CC4)nc3)cc12 | – | 21.6% | 37.7% | 37.3% | 35.7% | 32.5% | 33.8% | 39.8% | 0.255% (active) | 49.9% | 15.8% | 35.5% | 10% | 49.4% | 42.8% | 53.5% | -0.512% (active) | 0.406% (active) | 62.3% | -21.3% (active)
20 | NC1=Nc2cc(OCCCN3Cc4ccccc4C3)c(OCC3CC3)cc2C12CCCC2 | – | 91.6% | 77% | 69.8% | 40.7% | 39.7% | 64.4% | 55.6% | -62.5% (active) | 78.6% | -8.16% (active) | 36.2% | 60.6% | 74.1% | 64.6% | 49.2% | -70.2% (active) | -58.3% (active) | 80.7% | -47.2% (active)
